From PubChem BioAssay (EPA / NIEHS)
Calls of active or inactive are those of the source. The calls were made as follows: active = hit-call score of the fitted dose curve at least 0.9, where 1 is the maximum; inactive = score below 0.9.

Key:
[1] = target: Transcription factor E2F1 (Homo sapiens) (UniProt Q01094); experiment: ATG_E2F_CIS: Attagene CIS-FACTORIAL HepG2 Assay for human E2F Transcription Factor 1 (AID 2282935); conditions: HepG2 Attagene cis-reporter, E2F reporter RNA transcripts; actives raise or lower the signal
Method in brief: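 Gain or loss of reporter transcript, fitted against DMSO, reflects E2F1-driven transcription. Transiently transfected HepG2 dosed 24 h before RNA isolation. Quantified by fluorescent RT-PCR products separated by capillary electrophoresis.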

[2] = ATG_E_Box_CIS: Attagene CIS-FACTORIAL HepG2 Assay for human Enhancer Box (E-box) (AID 2282936); conditions: HepG2 E-box cis-reporter transcription, actives raise or lower the signal
Method in brief: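 E-box-driven reporter transcripts measured in transiently transfected HepG2 after 24 h exposure: RNA reverse-transcribed, PCR-amplified, fluorescently labelled, digested and resolved by capillary electrophoresis. Gain or loss relative to DMSO.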

[3] = ATG_M_61_CIS: Attagene CIS-FACTORIAL HepG2 Assay for M61 Transcription Factor (Internal Marker) (AID 2282937); conditions: HepG2 Attagene CIS-FACTORIAL M61 internal marker reporter; actives raise or lower the signal
Method in brief: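 Human liver HepG2, transient MRTU transfection (cis promoter elements), 24 h compound. Total RNA → oligo(dT) RT → PCR → FAM label → HpaI → CE. Internal background marker; bidirectional fitting, DMSO = baseline.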

[4] = ATG_EGR_CIS: Attagene CIS-FACTORIAL HepG2 Assay for human Early Growth Response 1 (EGR1) (AID 2282938); conditions: HepG2 Attagene CIS-FACTORIAL EGR reporter mRNA; actives raise or lower the signal
Method in brief: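 Transient transfection of human HepG2 with multiple cis-regulated reporter units, chemical exposure 24 h, total RNA isolated. Reverse transcription, PCR, fluorescent labelling and capillary electrophoresis quantify reporter transcripts; activity fitted bidirectionally against DMSO.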

[5] = ATG_M_19_CIS: Attagene CIS-FACTORIAL HepG2 Assay for M19 Transcription Factor (Internal Marker) (AID 2282939); conditions: HepG2 Attagene CIS-FACTORIAL M19 internal marker reporter; actives raise or lower the signal
Method in brief: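 Following a 24 h exposure, RNA from transfected HepG2 cells was reverse-transcribed, PCR-amplified with reporter-specific primers, end-labelled with 6-FAM and HpaI-digested before capillary separation. Values represent gain or loss versus DMSO.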

[6] = ATG_ERE_CIS: Attagene CIS-FACTORIAL HepG2 Assay for Estrogen Response Element (ERE) (AID 2282940); conditions: HepG2 ERE cis-reporter, Attagene RNA transcript; actives raise or lower the signal
Method in brief: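 HepG2, transient cis-reporter units, 24 h exposure. RNA isolated, oligo(dT) RT, reporter-specific PCR, FAM extension, HpaI cut, CE detection. Gain/loss-of-signal vs DMSO.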

[7] = ATG_Ets_CIS: Attagene CIS-FACTORIAL HepG2 Assay for human Erythroblast Transformation Specific (ETS) (AID 2282941); conditions: HepG2 ETS cis-reporter transcription, actives raise or lower the signal
Method in brief: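 Bidirectional fit versus DMSO of reporter mRNA signal, detected by RT-PCR and capillary electrophoresis in HepG2 cells transiently transfected with cis-element reporters and dosed 24 h.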

[8] = target: Hepatocyte nuclear factor 3-beta (Homo sapiens) (UniProt Q9Y261); experiment: ATG_FoxA2_CIS: Attagene CIS-FACTORIAL HepG2 Assay for human Forkhead box A2 (FOXA2) (AID 2282942); conditions: HepG2 cis-reporter transcription factor activity, 24 h; actives raise or lower the signal
Method in brief: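 Transient MRTU transfection of HepG2 liver cells; 24 h treatment; total RNA → oligo(dT) RT → PCR → FAM primer extension → HpaI cut → CE. Bidirectional fit vs DMSO.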

[9] = ATG_FoxO_CIS: Attagene CIS-FACTORIAL HepG2 Assay for human Forkhead box O (FoxO) (AID 2282943); conditions: HepG2 Attagene cis-reporter, FoxO element, mRNA; actives raise or lower the signal
Method in brief: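 Human hepatoma HepG2 cells carry transiently introduced reporter transcription units controlled by cis promoter elements. Chemical treatment lasted 24 h, and mRNA signal was compared with DMSO.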

[10] = ATG_GATA_CIS: Attagene CIS-FACTORIAL HepG2 Assay for human GATA Binding Protein (AID 2282944); conditions: HepG2 GATA cis-element reporter, Attagene multiplex mRNA; actives raise or lower the signal
Method in brief: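 DMSO serves as negative control and baseline for bidirectional fitting of reporter mRNA changes. HepG2 cells bearing transiently transfected cis-promoter reporters were exposed 24 h; transcripts detected via RT-PCR and capillary electrophoresis.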

[11] = ATG_GLI_CIS: Attagene CIS-FACTORIAL HepG2 Assay for human Zinc Finger Protein GLI1 (AID 2282945); conditions: HepG2, Attagene cis-factorial reporter mRNA, GLI element; actives raise or lower the signal
Method in brief: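 Bidirectional curve fits relative to DMSO, using reporter mRNA levels from RT-PCR plus capillary electrophoresis. Cells were HepG2 transiently carrying cis-regulated reporter constructs, harvested 24 h after dosing.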

[12] = target: Bile acid receptor (Homo sapiens) (UniProt Q96RI1); experiment: ATG_IR1_CIS: Attagene CIS-FACTORIAL HepG2 Assay for human Nuclear Receptor Subfamily 1 Group H Member 4 (NR1H4), IR1 submotif (AID 2282946); conditions: IR1 reporter transcription, actives raise or lower the signal
Method in brief: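 HepG2 cells transiently transfected with multiplexed cis-element reporter units read endogenous transcription factor activity. After 24 h compound exposure, reporter mRNA was quantified by RT-PCR, fluorescent labelling, HpaI digestion and capillary electrophoresis; bidirectional fitting versus DMSO baseline.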

[13] = ATG_GRE_CIS: Attagene CIS-FACTORIAL HepG2 Assay for human Glucocorticoid Response Elements (GRE) (AID 2282947); conditions: HepG2 GRE cis-reporter, Attagene multiplex mRNA; actives raise or lower the signal
Method in brief: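 Reporter transcripts read by RT-PCR with capillary electrophoresis fluorescence after a 24 h chemical exposure of HepG2 cells transiently transfected with multiple cis-element reporter units. Gain or loss fitted against DMSO.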

[14] = ATG_ISRE_CIS: Attagene CIS-FACTORIAL HepG2 Assay for human Interferon Regulatory Factor 1 (IRF1) binding to an Interferon-Stimulated Response Element (ISRE) (AID 2282948); conditions: HepG2 ISRE cis-reporter (Attagene), mRNA transcription readout; actives raise or lower the signal
Method in brief: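 Uses HepG2 liver cells transfected with cis-regulated reporters and measures mRNA 24 h post-dosing through RT-PCR, primer-extension labelling and capillary electrophoresis, with DMSO as negative control.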

[15] = ATG_M_32_CIS: Attagene CIS-FACTORIAL HepG2 Assay for M32 Transcription Factor (Internal Marker) (AID 2282949); conditions: HepG2 Attagene cis-factorial M32 reporter, mRNA; actives raise or lower the signal;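 also: background control marker of the multiplexed CIS panel rather than a real target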
Method in brief: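 HepG2 human liver cells transiently transfected with cis-promoter-driven multiple reporter transcription units, dosed 24 h. Reporter mRNA quantified by RT-PCR, FAM-labelled primer extension, HpaI digest and capillary electrophoresis; bidirectional fit versus DMSO baseline.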

[16] = target: Hepatocyte nuclear factor 6 (Homo sapiens) (UniProt Q9UBC0); experiment: ATG_HNF6_CIS: Attagene CIS-FACTORIAL HepG2 Assay for human Hepatocyte Nuclear Factor 6 (HNF6) (AID 2282952); conditions: HepG2 Attagene cis-factorial HNF6 reporter transcription; actives raise or lower the signal
Method in brief: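 Activity values derive from bidirectional fitting against DMSO of reporter mRNA levels, measured by capillary electrophoresis of labelled RT-PCR products from HepG2 cells exposed 24 h.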

[17] = target: Heat shock factor protein 1 (Homo sapiens) (UniProt Q00613); experiment: ATG_HSE_CIS: Attagene CIS-FACTORIAL HepG2 Assay for human Heat Shock Transcription Factor 1 (HSE) (AID 2282953); conditions: HepG2 HSE cis-reporter, Attagene RNA transcription; actives raise or lower the signal
Method in brief: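 After a 24 h incubation with test chemical, transfected HepG2 cells were harvested for RNA; reporter transcripts were measured by RT-PCR and capillary electrophoresis. Values reflect gain or loss of signal relative to DMSO.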

[18] = ATG_MRE_CIS: Attagene CIS-FACTORIAL HepG2 Assay for human Metal Responsive Element (MRE) (AID 2282954); conditions: HepG2 MRE cis-reporter transcription, Attagene multiplex; actives raise or lower the signal
Method in brief: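 Endogenous MRE-dependent transcription read as reporter mRNA in transiently transfected human HepG2 cells at 24 h. RNA reverse-transcribed, PCR-amplified, labelled and resolved by capillary electrophoresis; gain or loss relative to DMSO.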

[19] = ATG_M_06_CIS: Attagene CIS-FACTORIAL HepG2 Assay for M06 Transcription Factor (Internal Marker) (AID 2282950); conditions: HepG2 Attagene CIS-FACTORIAL M06 internal marker reporter; actives raise or lower the signal
Method in brief: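 Fluorescence-labelled RT-PCR products from cis-promoter reporter units, cut with HpaI and resolved by capillary electrophoresis, give the signal. Cells are human HepG2, dosed for 24 h. Serves as background control, fitted relative to DMSO.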

[20] = target: Hypoxia-inducible factor 1-alpha (Homo sapiens) (UniProt Q16665); experiment: ATG_HIF1a_CIS: Attagene CIS-FACTORIAL HepG2 Assay for human Hypoxia Inducible Factor 1 (HIF1A) (AID 2282951); conditions: HepG2 Attagene cis-factorial HIF1a reporter transcription; actives raise or lower the signal
Method in brief: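 Transient MRTU transfection of human HepG2 liver cells, 24 h compound treatment, then total RNA isolation, oligo(dT) reverse transcription, PCR amplification, fluorescent labelling and capillary electrophoresis of reporter fragments. Gain or loss relative to DMSO.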

Measured: AC50

Chain of Heat shock factor protein 1 (Homo sapiens) (Q00613 whole entry, looked up): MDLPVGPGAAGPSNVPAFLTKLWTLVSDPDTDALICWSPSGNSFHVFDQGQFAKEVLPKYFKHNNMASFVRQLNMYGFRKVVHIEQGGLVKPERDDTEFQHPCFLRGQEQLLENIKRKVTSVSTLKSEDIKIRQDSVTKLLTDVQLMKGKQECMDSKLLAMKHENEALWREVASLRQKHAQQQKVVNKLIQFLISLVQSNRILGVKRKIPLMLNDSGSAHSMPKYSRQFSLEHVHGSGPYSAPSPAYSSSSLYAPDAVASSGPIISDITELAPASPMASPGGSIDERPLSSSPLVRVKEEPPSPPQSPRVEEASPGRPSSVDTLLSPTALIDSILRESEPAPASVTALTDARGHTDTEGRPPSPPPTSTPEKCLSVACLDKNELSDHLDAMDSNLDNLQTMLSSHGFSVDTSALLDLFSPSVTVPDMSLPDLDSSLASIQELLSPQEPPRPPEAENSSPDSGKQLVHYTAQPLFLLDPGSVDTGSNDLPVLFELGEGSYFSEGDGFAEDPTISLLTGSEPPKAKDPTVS
Chain of Hepatocyte nuclear factor 3-beta (Homo sapiens) (Q9Y261 whole entry, looked up): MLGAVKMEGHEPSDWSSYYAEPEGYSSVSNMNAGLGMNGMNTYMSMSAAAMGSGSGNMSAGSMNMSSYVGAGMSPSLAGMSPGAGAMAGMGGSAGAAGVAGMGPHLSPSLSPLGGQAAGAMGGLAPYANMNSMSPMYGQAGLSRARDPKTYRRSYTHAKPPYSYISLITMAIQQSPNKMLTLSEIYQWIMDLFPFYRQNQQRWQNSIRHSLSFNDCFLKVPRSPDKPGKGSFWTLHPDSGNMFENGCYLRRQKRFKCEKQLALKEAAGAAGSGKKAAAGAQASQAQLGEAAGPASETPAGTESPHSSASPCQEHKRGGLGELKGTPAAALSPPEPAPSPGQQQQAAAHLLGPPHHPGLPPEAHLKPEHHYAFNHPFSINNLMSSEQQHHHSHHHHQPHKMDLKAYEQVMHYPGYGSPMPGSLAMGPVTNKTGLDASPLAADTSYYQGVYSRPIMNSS
Chain of Hypoxia-inducible factor 1-alpha (Homo sapiens) (Q16665 whole entry, looked up, the tested form may be a part): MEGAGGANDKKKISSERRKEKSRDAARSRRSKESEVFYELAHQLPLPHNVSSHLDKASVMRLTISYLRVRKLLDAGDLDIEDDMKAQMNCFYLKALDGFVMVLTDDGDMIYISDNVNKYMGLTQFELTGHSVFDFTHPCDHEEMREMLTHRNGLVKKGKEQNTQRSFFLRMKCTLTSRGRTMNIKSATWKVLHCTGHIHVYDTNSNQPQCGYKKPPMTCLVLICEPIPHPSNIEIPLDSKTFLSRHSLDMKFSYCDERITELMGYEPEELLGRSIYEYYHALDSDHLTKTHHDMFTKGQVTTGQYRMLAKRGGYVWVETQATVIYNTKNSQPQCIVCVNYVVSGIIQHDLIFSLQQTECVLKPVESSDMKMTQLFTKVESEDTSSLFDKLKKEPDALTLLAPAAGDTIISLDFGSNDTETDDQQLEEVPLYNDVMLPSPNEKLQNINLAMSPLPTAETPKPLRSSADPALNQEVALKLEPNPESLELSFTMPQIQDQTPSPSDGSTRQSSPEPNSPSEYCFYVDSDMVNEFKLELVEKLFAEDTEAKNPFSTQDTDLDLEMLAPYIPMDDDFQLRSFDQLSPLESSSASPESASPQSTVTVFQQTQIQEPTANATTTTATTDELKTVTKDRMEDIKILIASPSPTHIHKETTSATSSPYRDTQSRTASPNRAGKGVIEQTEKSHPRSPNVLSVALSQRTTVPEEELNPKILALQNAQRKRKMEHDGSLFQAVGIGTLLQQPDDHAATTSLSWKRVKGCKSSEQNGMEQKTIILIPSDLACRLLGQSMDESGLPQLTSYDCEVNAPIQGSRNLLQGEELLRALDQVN
Chain of Bile acid receptor (Homo sapiens) (Q96RI1 whole entry, looked up): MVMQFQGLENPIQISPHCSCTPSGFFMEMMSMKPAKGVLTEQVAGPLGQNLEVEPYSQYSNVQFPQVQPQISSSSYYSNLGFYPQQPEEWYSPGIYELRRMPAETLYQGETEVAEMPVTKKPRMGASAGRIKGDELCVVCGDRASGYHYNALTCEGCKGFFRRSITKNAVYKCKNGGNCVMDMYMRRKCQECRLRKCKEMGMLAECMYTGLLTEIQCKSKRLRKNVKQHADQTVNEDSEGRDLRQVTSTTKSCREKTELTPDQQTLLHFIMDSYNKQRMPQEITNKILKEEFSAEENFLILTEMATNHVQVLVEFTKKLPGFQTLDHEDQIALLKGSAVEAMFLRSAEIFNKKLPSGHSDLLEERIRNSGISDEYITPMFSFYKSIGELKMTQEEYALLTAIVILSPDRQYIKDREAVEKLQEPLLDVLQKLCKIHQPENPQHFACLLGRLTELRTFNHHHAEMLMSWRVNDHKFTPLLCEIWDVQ
Chain of Hepatocyte nuclear factor 6 (Homo sapiens) (Q9UBC0 whole entry, looked up): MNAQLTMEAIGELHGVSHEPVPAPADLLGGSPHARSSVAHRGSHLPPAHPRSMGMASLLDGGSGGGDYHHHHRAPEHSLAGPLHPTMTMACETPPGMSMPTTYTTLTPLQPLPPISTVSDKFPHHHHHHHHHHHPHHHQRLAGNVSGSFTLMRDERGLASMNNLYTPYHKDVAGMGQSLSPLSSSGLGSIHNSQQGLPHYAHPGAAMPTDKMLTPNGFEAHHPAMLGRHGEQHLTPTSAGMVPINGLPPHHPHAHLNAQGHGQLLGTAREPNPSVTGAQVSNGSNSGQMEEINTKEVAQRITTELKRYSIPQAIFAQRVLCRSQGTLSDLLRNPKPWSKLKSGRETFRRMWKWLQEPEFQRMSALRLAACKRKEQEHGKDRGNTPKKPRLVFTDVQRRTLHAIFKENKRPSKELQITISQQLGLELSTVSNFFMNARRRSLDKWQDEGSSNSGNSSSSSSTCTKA
Chain of Transcription factor E2F1 (Homo sapiens) (Q01094 whole entry, looked up): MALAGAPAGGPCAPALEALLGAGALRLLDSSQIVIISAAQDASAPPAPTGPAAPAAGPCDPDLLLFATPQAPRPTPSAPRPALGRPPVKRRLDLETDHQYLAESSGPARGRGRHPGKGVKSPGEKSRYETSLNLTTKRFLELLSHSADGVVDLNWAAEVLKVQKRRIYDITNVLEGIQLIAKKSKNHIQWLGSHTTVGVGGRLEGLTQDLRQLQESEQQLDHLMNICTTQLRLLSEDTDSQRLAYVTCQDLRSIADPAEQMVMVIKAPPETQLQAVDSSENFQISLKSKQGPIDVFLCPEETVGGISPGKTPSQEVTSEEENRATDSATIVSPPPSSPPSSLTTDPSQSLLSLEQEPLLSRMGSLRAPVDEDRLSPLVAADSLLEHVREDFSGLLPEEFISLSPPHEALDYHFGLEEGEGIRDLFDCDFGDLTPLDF

NC(=O)C(F)(F)C(F)(F)C(F)(F)C(F)F
not listed: [19] | [20]
inactive: all other assays above

CCN=c1cc2oc3cc(NCC)c(C)cc3c(-c3ccccc3C(=O)OCC)c-2cc1C
active: [2] 11.1 µM | [4] 11.1 µM | [11] 16.3 µM | [12] 16.5 µM | [14] 8.05 µM | [17] 17 µM | [18] 9.29 µM
not listed: [19] | [20]
inactive: all other assays above

OCC(F)(F)C(F)(F)C(F)(F)C(F)(F)C(F)(F)C(F)(F)CO
active: [6] 0.0909 µM
not listed: [8]
inactive: all other assays above

C=CCOC(=O)CC(C)C
not listed: [8] | [19]
inactive: all other assays above

CC1=CCC(=O)O1
not listed: [8]
inactive: all other assays above

O=C(F)C1(F)C(F)(F)C(F)(F)C(F)(F)C(F)(F)C1(F)F
not listed: [8]
inactive: all other assays above

CCCCCCCC/C=C\CCCCCCCC(=O)OCC(O)CO (stereo not drawn)
active: [20] 100 µM
not listed: [7]
inactive: all other assays above

CCCCOC(=O)[C@H](C)O
not listed: [8] | [16]
inactive: all other assays above

CCOC(OCC)OCC
not listed: [8] | [16] | [19]
inactive: all other assays above

O=C(O)CCC(F)(F)C(F)(F)C(F)(F)C(F)(F)C(F)(F)C(F)(F)C(F)(F)F
active: [14] 150 µM
not listed: [8] | [19] | [20]
inactive: all other assays above

O=C=Nc1cccc2c(N=C=O)cccc12
not listed: [16] | [19] | [20]
inactive: all other assays above

CCCCCCCC/C=C\CCCCCCCC(=O)N(C)CC(=O)O
not listed: [8] | [20]
inactive: all other assays above

O=C(O)C(F)(F)C(F)(F)C(F)(F)OC(F)(C(F)(F)F)C(F)(F)F
not listed: [8] | [16]
inactive: all other assays above

c1ccc(C[P+](c2ccccc2)(c2ccccc2)c2ccccc2)cc1
active: [14] 31.3 µM | [18] 59.4 µM
not listed: [8]
inactive: all other assays above

CC1=CC2C3C=CC(C3)C2C1C (stereo not drawn)
active: [1] 29.9 µM | [18] 65.8 µM
not listed: [7]
inactive: all other assays above
